From PubChem BioAssay (NCI)
Compounds without any hit were thinned out: in the full panel of roughly 83,000, 20% have a hit.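 Step 1: grow cells in 96-well plates. Step 2: add test compound at a single concentration. Step 3: incubate 48 h. Step 4: record percent growth.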 Unmarked numbers belong to inactive results. Activity calls are given as the source filed them. The calls were made as follows: active = growth percent below 10; inactive = the rest.

Legend:
Test in all cases: NCI-60 one-dose screen, 48 h (100 = growth as untreated, 0 = no growth, -100 = all killed)
Details in all cases: 10 µM unless noted
[1] = tested on: SR leukemia
[2] = tested on: RPMI-8226 leukemia
[3] = tested on: OVCAR-8 ovarian
[4] = tested on: OVCAR-5 ovarian
[5] = tested on: OVCAR-4 ovarian
[6] = tested on: SK-OV-3 ovarian
[7] = tested on: IGROV1 ovarian
[8] = tested on: OVCAR-3 ovarian
[9] = tested on: HS 578T breast
[10] = tested on: NCI/ADR-RES ovarian
[11] = tested on: T-47D breast
[12] = tested on: BT-549 breast
[13] = tested on: MDA-MB-435 melanoma
[14] = tested on: SW-620 colon
[15] = tested on: MCF7 breast
[16] = tested on: HCT-116 colon
[17] = tested on: HCC-2998 colon
[18] = tested on: KM12 colon

SMILES: O=C(NO)c1ccc(CNc2cccc3nc(C4CC4)n(-c4ccccc4)c(=O)c23)cc1
- growth [1]: 1.62% (active)
- growth [2]: -26.6% (active)
- growth [3]: -15.4% (active)
- growth [4]: 35.7%
- growth [5]: 11.5%
- growth [6]: 16%
- growth [7]: 8.21% (active)
- growth [8]: 0.886% (active)
- growth [9]: 39.8%
- growth [10]: -10.7% (active)
- growth [11]: 22.9%
- growth [12]: 64%
- growth [13]: 10.3%
- growth [14]: 0.537% (active)
- growth [15]: 27.6%
- growth [16]: -22.1% (active)
- growth [17]: 36%

SMILES: COc1cc(C2CC(c3ccc(C)cc3)=NN2C=O)ccc1Oc1nc2c(c(=O)n(C)c(=O)n2C)n1C (centres undefined)
- growth [1]: 85.7%
- growth [2]: 72.1%
- growth [3]: 92.4%
- growth [4]: 102%
- growth [5]: 77.8%
- growth [6]: 124%
- growth [7]: 82.6%
- growth [8]: 105%
- growth [9]: 80.2%
- growth [10]: 63%
- growth [11]: 80%
- growth [12]: 97.9%
- growth [13]: 62.7%
- growth [14]: 102%
- growth [15]: 77.1%
- growth [16]: 81.8%
- growth [17]: 86.6%
- growth [18]: 77.9%

SMILES: CC(C)(C)[Si](C)(C)OC1[C@@H](O[Si](C)(C)C(C)(C)C)[C@@H](CNC(=O)NC(=O)NC(=O)CCl)O[C@H]1n1cnc2c(NC(=O)Nc3ccccc3)ncnc21 (some centres undefined)
- growth [1]: -10.7% (active)
- growth [2]: 46.8%
- growth [3]: 25.1%
- growth [4]: 74.1%
- growth [5]: 58.1%
- growth [6]: 97.3%
- growth [7]: -51.8% (active)
- growth [8]: -6.77% (active)
- growth [9]: 74.3%
- growth [10]: 50.4%
- growth [11]: 77%
- growth [12]: 71.7%
- growth [13]: 76.3%
- growth [14]: 85.4%
- growth [15]: 37.8%
- growth [16]: 17.6%
- growth [17]: 75.5%

SMILES: N=C(N)c1ccc(-c2ccc(-c3cccs3)s2)cc1F
- growth [1]: -23.8% (active)
- growth [2]: -48.1% (active)
- growth [3]: -44.4% (active)
- growth [4]: -83.6% (active)
- growth [5]: -59.1% (active)
- growth [6]: -100% (active)
- growth [7]: -70.6% (active)
- growth [8]: -77.2% (active)
- growth [9]: -28.1% (active)
- growth [10]: -57.4% (active)
- growth [11]: -63.7% (active)
- growth [12]: -80.6% (active)
- growth [13]: -81.5% (active)
- growth [14]: -62.8% (active)
- growth [15]: -68.5% (active)
- growth [16]: -47.2% (active)
- growth [17]: -81.2% (active)
- growth [18]: -76.8% (active)

SMILES: O=C1OC(/C=C/c2ccccc2)=NC/1=C/c1ccccc1[N+](=O)[O-]
- growth [1]: 90.8%
- growth [2]: 91.9%
- growth [3]: 96.8%
- growth [4]: 99.1%
- growth [5]: 94.2%
- growth [6]: 101%
- growth [7]: 79.6%
- growth [8]: 98.4%
- growth [9]: 107%
- growth [10]: 96.4%
- growth [11]: 90.5%
- growth [12]: 89.8%
- growth [13]: 108%
- growth [14]: 103%
- growth [15]: 90.7%
- growth [16]: 104%
- growth [17]: 104%

SMILES: C[C@@H]1CC2C3CCC4=CC(=O)C=C[C@]4(C)[C@@]3(Cl)[C@@H](O)C[C@]2(C)[C@@]1(OC(=O)c1ccco1)C(=O)CCl (some centres undefined)
- growth [1]: 54.6%
- growth [2]: 55.9%
- growth [3]: 53%
- growth [4]: 83.1%
- growth [5]: 67.7%
- growth [6]: 54.1%
- growth [7]: 76.3%
- growth [8]: 89.3%
- growth [9]: 67.2%
- growth [10]: 39.9%
- growth [11]: 97.1%
- growth [12]: 27.9%
- growth [13]: 73.4%
- growth [14]: 95.3%
- growth [15]: 58.9%
- growth [16]: 57.4%
- growth [17]: 75.9%

SMILES: Cc1cc2nc(CN)[nH]c2cc1C
- growth [1]: 97.2%
- growth [2]: 96.5%
- growth [3]: 106%
- growth [4]: 112%
- growth [5]: 112%
- growth [6]: 104%
- growth [7]: 111%
- growth [8]: 100%
- growth [9]: 114%
- growth [10]: 112%
- growth [11]: 94.4%
- growth [12]: 101%
- growth [13]: 109%
- growth [14]: 108%
- growth [15]: 96.7%
- growth [16]: 104%
- growth [17]: 106%
- growth [18]: 103%

SMILES: O=C(NNC(=O)c1cccc(Cl)c1)c1ccccc1
- growth [1]: 85.8%
- growth [2]: 101%
- growth [3]: 106%
- growth [4]: 103%
- growth [5]: 103%
- growth [6]: 114%
- growth [7]: 115%
- growth [8]: 115%
- growth [9]: 105%
- growth [10]: 111%
- growth [11]: 103%
- growth [12]: 111%
- growth [13]: 103%
- growth [14]: 106%
- growth [15]: 105%
- growth [16]: 107%
- growth [17]: 105%

SMILES: O=C1Nc2ccc(Br)cc2/C1=N/c1nc(-c2ccccc2)cs1
- growth [1]: 85.2%
- growth [2]: 75.6%
- growth [3]: 89.1%
- growth [4]: 108%
- growth [5]: 80.5%
- growth [6]: 60.7%
- growth [7]: 84%
- growth [8]: 75%
- growth [9]: 90.3%
- growth [10]: 103%
- growth [11]: 58.9%
- growth [12]: 73.2%
- growth [13]: 97.8%
- growth [14]: 88.6%
- growth [15]: 67.4%
- growth [16]: 75.6%
- growth [17]: 109%
- growth [18]: 88.3%

SMILES: O=C1CCCN1C(O)CCN(Cc1ccccc1)Cc1ccc(Cl)cc1 (centres undefined)
- growth [1]: 83%
- growth [2]: 98.5%
- growth [3]: 96.7%
- growth [4]: 99.2%
- growth [5]: 103%
- growth [6]: 101%
- growth [7]: 100%
- growth [8]: 108%
- growth [9]: 104%
- growth [10]: 106%
- growth [11]: 99.6%
- growth [12]: 105%
- growth [13]: 103%
- growth [14]: 100%
- growth [15]: 94.1%
- growth [16]: 96.7%
- growth [17]: 108%
- growth [18]: 105%

SMILES: CC(C)(C)[Si](C)(C)OC1[C@@H](O[Si](C)(C)C(C)(C)C)[C@@H](CNC(=O)NC(=O)NC(=O)CI)O[C@H]1n1cnc2c(NC(=O)Nc3ccccc3)ncnc21 (some centres undefined)
- growth [1]: 2.35% (active)
- growth [2]: 35.2%
- growth [3]: -9.33% (active)
- growth [4]: 67.3%
- growth [5]: 42.9%
- growth [6]: 92.6%
- growth [7]: -65.4% (active)
- growth [8]: -63.5% (active)
- growth [9]: 67.4%
- growth [10]: 4.72% (active)
- growth [11]: 87.5%
- growth [12]: 97.3%
- growth [13]: 93.2%
- growth [14]: 76.1%
- growth [15]: 70.8%
- growth [16]: 38.5%
- growth [17]: 99.4%

SMILES: Cc1ccc(C(CN(C)C)C(=O)c2ccccc2)cc1 (centres undefined)
- growth [1]: -29.2% (active)
- growth [2]: -41% (active)
- growth [3]: 14.5%
- growth [4]: 65.9%
- growth [5]: 33.2%
- growth [6]: 97.6%
- growth [7]: 88.9%
- growth [8]: -8.33% (active)
- growth [9]: 83.5%
- growth [10]: 49.7%
- growth [11]: 33%
- growth [12]: -4.79% (active)
- growth [13]: 18.2%
- growth [14]: -53.8% (active)
- growth [15]: -0.801% (active)
- growth [16]: -86.4% (active)
- growth [17]: 101%
- growth [18]: 33.9%

SMILES: O=c1oc2ccccc2cc1-c1cc(-c2ccc(-c3cc(-c4cc5ccccc5oc4=O)nc(-c4cc5ccccc5oc4=O)c3)cc2)cc(-c2cc3ccccc3oc2=O)n1
- growth [1]: 93.7%
- growth [2]: 98.2%
- growth [3]: 103%
- growth [4]: 119%
- growth [5]: 100%
- growth [6]: 94.3%
- growth [7]: 105%
- growth [8]: 110%
- growth [9]: 104%
- growth [10]: 108%
- growth [11]: 91.1%
- growth [12]: 106%
- growth [13]: 114%
- growth [14]: 110%
- growth [15]: 68.6%
- growth [16]: 97%
- growth [17]: 110%
- growth [18]: 103%

SMILES: O=C1C(Cl)=C(Nc2cccc3ccccc23)C(=O)c2ccccc21
- growth [1]: 51%
- growth [2]: 17.8%
- growth [3]: 71.5%
- growth [4]: 134%
- growth [5]: 58.6%
- growth [6]: 99.1%
- growth [7]: 58.8%
- growth [8]: 39%
- growth [9]: 87.9%
- growth [10]: 81.2%
- growth [11]: 34.3%
- growth [12]: 73.4%
- growth [13]: 55.9%
- growth [14]: 68.9%
- growth [15]: 44%
- growth [16]: 47.7%
- growth [17]: 103%
- growth [18]: 58.4%

SMILES: O=C1/C(=C/N2N=C(c3ccc(Cl)cc3)CC2c2ccccc2O)SC(=S)N1c1cccc(C(F)(F)F)c1 (centres undefined)
- growth [1]: 42%
- growth [2]: 25.4%
- growth [3]: 59.7%
- growth [4]: 82.3%
- growth [5]: 37%
- growth [6]: 74%
- growth [7]: 43.7%
- growth [8]: 54.6%
- growth [9]: 71%
- growth [10]: 56.4%
- growth [11]: 27.4%
- growth [12]: 71.7%
- growth [13]: 64.6%
- growth [14]: 64.7%
- growth [15]: 15.7%
- growth [16]: 45.5%
- growth [17]: 62.3%
- growth [18]: 38%

SMILES: COc1ccc([C@H]2c3[nH]c4ccccc4c3C[C@H]3C(=O)N(CCCCCCC(=O)NO)CC(=O)N23)cc1
- growth [1]: 16.5%
- growth [2]: -9.73% (active)
- growth [3]: 30.3%
- growth [4]: 23.3%
- growth [5]: 54.3%
- growth [6]: 55.3%
- growth [7]: 34.3%
- growth [8]: 33.9%
- growth [9]: 47.7%
- growth [10]: 58.4%
- growth [11]: 7.57% (active)
- growth [12]: 62.4%
- growth [13]: 24.6%
- growth [14]: 4% (active)
- growth [15]: 29.9%
- growth [16]: 10.4%
- growth [17]: 6.81% (active)
- growth [18]: 49.8%

SMILES: COc1ccc2c(c1)OC1=C(C(=O)OC1)C2c1cc(OC)c2c(c1)OCCO2 (centres undefined)
- growth [1]: 27.3%
- growth [2]: 25%
- growth [3]: 20.7%
- growth [4]: 32.4%
- growth [5]: 48%
- growth [6]: -2.33% (active)
- growth [7]: 19.3%
- growth [8]: -30.4% (active)
- growth [9]: 29.6%
- growth [10]: 13.9%
- growth [11]: 60.2%
- growth [12]: 24.6%
- growth [13]: -18.1% (active)
- growth [14]: 24.6%
- growth [15]: 10.3%
- growth [16]: 4.09% (active)
- growth [17]: 23%
